Here are results for 38 molecules from PubChem BioAssay (NCI).

Structures are written as SMILES. Where “and” joins values, the source holds several entries; their conditions need not be identical. Identical values can stand only once. This is part of a sample that, as a whole, favours compounds with a hit. Of some 79,000 tested, about 15% had one in any assay. Some compounds were tested as several samples or in several runs, with calls that do not always agree. Calls of active or inactive are those of the source. Cut-off read from the data, not from the text of the source: active = growth inhibition above about 70%; inactive = the rest.

The nature of the assay: NCI Yeast Anticancer Drug Screen. Data for the mlh1 rad18 strain (AID 175). The settings on record: S. cerevisiae mlh1 rad18 strain growth inhibition; at 5.0 µM (retest, dose inferred, filed as 0.5); stronger effect = higher value. The gist of the method: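 Read-out is yeast growth inhibition, calculated against vehicle-only controls. The compound was applied to a strain engineered with DNA damage repair alterations.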
On to `Oc1c(Cl)cc(Cl)cc1Cc1cc(Cl)cc(Cl)c1O`, for which the growth inhibition is 94% (active) and 89% (active).
To `COc1cc(OC)c(OC)cc1/C=C\c1ccnc2ccccc12` belongs 13% (inactive); to `CC(C)C1=CC23CCC4C(C)(C(=O)O)CCCC4(C)C2CC1C1C(=O)OC(=O)C13` (stereo not drawn), 90% (active).
In the case of `CN(C)c1nc(N)c(C#N)c(C#N)c1C#N` it was 26% (inactive); in that of `C/C(=N\NC(=S)N1CCN(c2ccccn2)CC1)c1nccs1`, 38% (inactive).
To `CCCCCCCCCCCCCCCCCCOCC(COP(=O)([O-])OCC[N+](C)(C)C)OC` (stereo not drawn) belongs -59% (inactive); to `COc1ccc2nc(C)cc(NCCCCCCCCCNc3cc(C)nc4ccc(OC)cc34)c2c1`, -21% (inactive).
`CC1CC[P+](c2ccccc2)(c2ccccc2)c2c1ccc1ccccc21` (stereo not drawn): the growth inhibition was 64% (inactive).
To `CC(C)C1=C(O)C2=C(C(=O)C1=O)C1(C)CCCC(C)(C)C1CC2O` (stereo not drawn) belongs 56% (inactive).
In the case of `CC(=O)[O-].[O-]c1c(Cl)cc(Cl)cc1/C=N/Nc1ccccn1.[Zn+2]` it was 3% (inactive).
In the case of `O=C(c1ccccc1)C(c1ccccc1)C(O)c1ccc([N+](=O)[O-])cc1` (stereo not drawn), the growth inhibition is 11% (inactive) and 6% (inactive).
On to `Clc1nc(Cl)c(Cl)c(Cl)n1`, for which the growth inhibition is 39% (inactive).
In the case of `COc1cccc2c1C(=O)c1c(O)c3c(c(O)c1C2=O)C[C@@](O)(C(C)=O)C[C@@H]3OC1CC(N(C)C)C(O)C(C)O1` (stereo partly drawn) it was 97% (active).
In the case of `CN1C(c2ccccc2)CC(=NOCc2ccccc2)CC1c1ccccc1` (stereo not drawn) it was 94% (active).
For the molecule `Cc1ccc(NCCN(C)C)c2c(=O)c3cc(O)ccc3sc12`, the growth inhibition was 18% (inactive).
In the case of `N#CC1(C2SCCS2=O)C2=C(C(=O)c3ccccc3C2=O)N2CCCC21` (stereo not drawn), the growth inhibition is 17% (inactive).
To `CCN(CC)CCC(=O)/C=C/c1ccccc1` belongs 32% (inactive); to `CC1(O)Cc2c(O)c3c(c(O)c2CC1O)C(=O)C=CC3=O` (stereo not drawn), 9% (inactive); to `Cc1ccc2c(c1)C1(C)OC(C=CC1=O)O2` (stereo not drawn), 94% (active).
In the case of `Fc1cccc(CSC(=S)Nc2ccc(F)c(F)c2)c1` it was 8% (inactive); in that of `CCN(CCO)CCNc1ccc(C)c2sc3ccccc3c(=O)c12`, 23% (inactive); in that of `Cc1n(-c2ccccc2)c2c([n+]1Cc1ccc([N+](=O)[O-])cc1)C(=O)c1ccccc1C2=O`, -8% (inactive).
To `CC(=O)OC1COC(n2c(N)c(C#N)c(-c3ccccc3)c(C#N)c2=S)C(OC(C)=O)C1OC(C)=O` (stereo not drawn) belongs -7% (inactive) and -2% (inactive).
`O=c1[nH]c2cc([N+](=O)[O-])ccc2nc1/C=C(\O)c1ccc([N+](=O)[O-])cc1`: the growth inhibition is 6% (inactive).
In the case of `Cc1n(Cc2ccccc2)c2c([n+]1C)C(=O)c1ccccc1C2=O` it was 78% (active); in that of `CS(=O)(=O)OCCN(CCOS(C)(=O)=O)c1ccc(C=Nc2ccc(-c3csc(Cc4ccccc4)n3)cc2)c(Cl)c1`, 15% (inactive).
In the case of `CCCCCCCCCCS(=O)CC(CO)NC(=O)/C=C/c1c(C)[nH]c(=O)[nH]c1=O` (stereo not drawn) it was 53% (inactive); in that of `C/C(=N\O)c1cc(Br)cc([N+](=O)[O-])c1O`, 5% (inactive).
To `COc1cc2c(c(OC)c1OC)-c1ccc(SC)c(=O)cc1C(NC(=O)c1ccccc1)CC2` (stereo not drawn) belongs -6% (inactive); to `COc1cccc2c1C(=O)c1c(O)c3c(c(O)c1C2=O)C[C@@](O)(C(C)=O)C[C@@H]3OC1CC(O)C(O)C(C)O1` (stereo partly drawn), 40% (inactive).
Turning to `CCCCCCCc1c(Cl)nc(Cl)nc1Cl`, the growth inhibition was 16% (inactive).
Take `O=C1/C(=C/c2ccc(Cl)cc2)CNC/C1=C\c1ccc(Cl)cc1`: the growth inhibition was 91% (active) and 66% (inactive).
To `O=C1C(Cl)=C(N2CCN(C3=C(Cl)C(=O)c4ccccc4C3=O)CC2)C(=O)c2ccccc21` belongs 26% (inactive); to `O=C1c2ccccc2-n2c1nc1ccccc1c2=O`, 23% (inactive).
In the case of `Nc1ccc(Cn2ccc3c4c(N)nc(N)nc4ccc32)cc1` it was 13% (inactive).
To `Nc1nc(N)c2c(Cl)c(CNc3ccc(Cl)c(Cl)c3)ccc2n1` belongs 75% (active); to `Cc1cc(NCCCCCCCNc2cc(C)nc3cc([N+](=O)[O-])ccc23)c2ccc([N+](=O)[O-])cc2n1`, 5% (inactive); to `CCCCCCCCCCCCCCCCCC(=O)NCCO`, 0% (inactive).
